Experimental data taken from PubChem BioAssay (NCI).
About 83,000 compounds went through this panel and 20% of them were active in at least one assay; those are over-represented in the sample as a whole.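 The endpoint reported here, percent growth, reads 100 for growth as untreated, 0 for no net growth and -100 for all cells dead.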 Values without a mark were called inactive. Active and inactive are the calls of the source. The calls were made as follows: active = growth percent below 10; inactive = the rest.

What was measured:
Assay in all cases: NCI-60 one-dose screen, 48 h (100 = growth as untreated, 0 = no growth, -100 = all killed)
HOP-62 NSCLC = conditions: 10 µM unless noted
NCI-H522 lung = conditions: 10 µM unless noted
K-562 leukemia = conditions: 10 µM unless noted
SNB-19 CNS = conditions: 10 µM unless noted
LOX IMVI melanoma = conditions: 10 µM unless noted
EKVX NSCLC = conditions: 10 µM unless noted
SN12C renal = conditions: 10 µM unless noted
CAKI-1 renal = conditions: 10 µM unless noted
CCRF-CEM leukemia = conditions: 10 µM unless noted
SR leukemia = conditions: 10 µM
RPMI-8226 leukemia = conditions: 10 µM unless noted
OVCAR-4 ovarian = conditions: 10 µM unless noted
IGROV1 ovarian = conditions: 10 µM
HS 578T breast = conditions: 10 µM unless noted
BT-549 breast = conditions: 10 µM
HOP-92 NSCLC = conditions: 10 µM unless noted
A549/ATCC NSCLC = conditions: 10 µM unless noted
SK-MEL-28 melanoma = conditions: 10 µM unless noted
NCI-H322M lung = conditions: 10 µM unless noted

| SMILES | growth (HOP-62 NSCLC) | growth (NCI-H522 lung) | growth (K-562 leukemia) | growth (SNB-19 CNS) | growth (LOX IMVI melanoma) | growth (EKVX NSCLC) | growth (SN12C renal) | growth (CAKI-1 renal) | growth (CCRF-CEM leukemia) | growth (SR leukemia) | growth (RPMI-8226 leukemia) | growth (OVCAR-4 ovarian) | growth (IGROV1 ovarian) | growth (HS 578T breast) | growth (BT-549 breast) | growth (HOP-92 NSCLC) | growth (A549/ATCC NSCLC) | growth (SK-MEL-28 melanoma) | growth (NCI-H322M lung) |
| --- | --- | --- | --- | --- | --- | --- | --- | --- | --- | --- | --- | --- | --- | --- | --- | --- | --- | --- | --- |
| CC(=O)[O][Hg][CH2]C1(C)COC(C)([CH2][Hg][O]C(C)=O)CO1 (configuration not stated) | 120% | -58.9% (active) | -30.8% (active) | 71.1% | -98.4% (active) | 57.9% | -87.1% (active) | -100% (active) | -65.3% (active) | 9.98% (active) | 26% | 123% | -81% (active) | 84.3% | -100% (active) |  |  |  |  |
| N#CC(C#N)=Cc1ccc2ccccc2c1 | 113% | 96.7% | 102% |  | 84% | 121% | 111% | 101% | 93.3% |  | 90.3% | 110% |  |  | 100% | 95.1% | 107% | 113% |  |
| Cc1cc(NC(=O)/C=C/c2ccc([N+](=O)[O-])cc2)ccc1S(=O)(=O)F |  |  | 94.7% |  | 102% |  | 92.4% | 114% | 98.2% | 81.3% | 87% | 103% | 101% |  | 106% |  | 98.8% | 110% | 84.8% |
| CC(=O)Nc1ccc(Cc2ccc(NC(C)=O)cc2)cc1 |  | 104% | 112% | 121% | 99.8% | 103% | 101% | 88.9% | 101% | 125% | 98.2% | 99% | 116% | 121% |  |  | 95% | 109% | 108% |
| N#[N+]c1nc2nc(N)[nH]c(=O)c2[nH]1 | 92.5% | 94.8% | 101% | 99.8% | 98.5% | 100% | 99.9% |  | 95.1% |  | 97% | 105% | 107% | 92.9% |  | 93.2% | 89.8% | 111% |  |
| Cc1ccc(N)cc1[As]=[As]c1cc(N)ccc1C (configuration not stated) |  | -88.2% (active) | -5.72% (active) | -47.5% (active) | -56.9% (active) |  |  | -91.2% (active) | -38% (active) | -43.7% (active) | -40.2% (active) | -83.1% (active) | -90.8% (active) |  | -93.6% (active) |  | 69.8% | -94.2% (active) | 50.3% |
| CC(C)(C)NCC(O)c1ccccc1Cl (configuration not stated) |  | -37.2% (active) | 17.5% | 27.8% | 35.1% | 53.6% | 24.1% | 54.6% | 10.5% |  | 6.19% (active) | 60.3% | 45.5% | 3.29% (active) | 35.2% |  | 11.5% | 48.2% | 28.3% |
| CN(Cc1cccnc1)N=O | 93.1% | 89.9% | 104% | 99.9% | 93.5% | 99.9% | 102% |  | 100% |  | 102% | 102% | 99.7% | 89% |  | 95.3% | 94.5% | 108% |  |
| COc1ccc2c(c1)NC1=C(C(=O)OC1)C2c1cc(OC)c(OC)c(OC)c1 (configuration not stated) | 44.2% | -26.2% (active) | 7.31% (active) | 47.3% | 11.9% | 53.8% | 23.1% | 25.4% | 6.76% (active) | 5.65% (active) | 12.6% |  | 12% | 31% | 7.12% (active) | 5.87% (active) | 15.6% | 66.2% |  |
| CNC(=O)Oc1cccc(OC)c1 |  | 96.5% |  | 103% |  | 95.5% |  | 86.1% |  |  | 109% | 105% | 118% | 109% | 103% |  | 106% |  | 132% |
| Cc1cccc(N=C2c3cc([N+](=O)[O-])ccc3-c3c2cc([N+](=O)[O-])cc3[N+](=O)[O-])c1 | 61.7% |  | 23.1% | 82.5% | 39.3% | 75.4% | 26.4% | 67.8% | 21.4% |  | -8.81% (active) | 71.3% |  | 101% | 81.8% |  | 72.1% | 97.2% |  |
| O=C(CCF)c1ccc(O)cc1 |  | 87.6% | 98.9% | 96.2% | 95% | 99.3% |  |  | 95% | 96% | 97.5% |  | 100% |  | 110% | 100% | 101% | 113% | 101% |
| CCC[CH2][Sn]([CH2]CCC)([CH2]CCC)[O]C(=O)CC |  | -81.2% (active) | -30.2% (active) | -75.6% (active) | -83.3% (active) | -43.9% (active) |  | -95.2% (active) |  | 7.87% (active) |  |  |  | -38.4% (active) | -98.5% (active) |  | -78.8% (active) | -98.3% (active) | -95.2% (active) |
| NCCc1cc(O)c(O)cc1O | 105% | -11.5% (active) | 102% | 100% | 101% | 102% | 89.1% | 100% | 65.7% |  | 48.4% | 99.5% |  | 120% | 90.9% | 85.4% | 100% | 114% |  |
| O=C(N/N=C/c1ccc(N(CCCl)CCCl)cc1)c1cc(=O)[nH]c(=O)[nH]1 |  | 96.7% |  |  | 93.4% | 115% |  | 53.2% | 66.5% |  | 86.7% | 109% | 83.9% | 105% | 96.8% |  | 106% | 116% | 92.9% |
| COc1cccc2c1C(=O)c1c(O)c3c(c(O)c1C2=O)CC(O)(/C(C)=N/NC(=O)CCC(=O)N/N=C(\C)C1(O)Cc2c(O)c4c(c(O)c2C(OC2CC(N)C(O)C(C)O2)C1)C(=O)c1c(OC)cccc1C4=O)CC3OC1CC(N)C(O)C(C)O1 (configuration not stated) |  | -47% [5 µM] (active) | -60.2% [5 µM] (active) | -20.9% [5 µM] (active) | -35.3% [5 µM] (active) | -19.4% [5 µM] (active) | -5.24% [5 µM] (active) | -44.3% [5 µM] (active) | -25.2% [5 µM] (active) |  | -38% [5 µM] (active) | -13.5% [5 µM] (active) |  | -11.5% [5 µM] (active) |  |  | -30% [5 µM] (active) | -56.3% [5 µM] (active) | -31.6% [5 µM] (active) |
| CNC(=O)Oc1cc(C(C)C)ccc1Sc1ccc(C(C)C)cc1OC(=O)NC |  | 75.7% | 25.6% | 79% | 62.2% | 69.1% | 85.3% | 67% |  | 15.8% | 51.2% | 80.8% |  | 67.7% | 94.2% | 89% | 64.2% | 66.3% |  |
| C#CC1(O)CCC2(C)C(CCC3C4CCC(=O)C4(C)CCC32)C1 (configuration not stated) | 94.3% | 86.9% | 92.6% | 95% |  | 89.3% | 101% |  | 91.2% | 94.5% | 83.7% | 95.8% | 104% | 94.3% |  |  | 92% | 105% |  |
| NC(=O)C(Br)CBr (configuration not stated) | -40.8% (active) | -81.7% (active) | -50.1% (active) | 80.1% | 3.13% (active) | -73.1% (active) | 22% |  | -12.1% (active) |  | -39.3% (active) | -100% (active) |  | 51.1% |  | -83.7% (active) | 4.34% (active) | -28% (active) |  |
| [Cl][Hg][n]1cnc2c(Cl)c(Cl)c(Cl)cc21 |  | 50.2% | 96.5% | 102% | 79.6% | 81.7% | 102% | 103% |  | 80.1% | 98.9% | 109% |  | 79.5% |  |  | 86.7% | 107% | 93.4% |
| C[CH2][Sn]([CH2]C)([CH2]C)[NH]S(=O)(=O)c1ccc(C)cc1 |  | 110% | 116% | 114% | 92.3% | 99% | 106% | 88.6% | 108% | 99.7% | 115% | 103% | 111% | 89.4% |  |  | 102% | 111% | 111% |
